From PubChem
Autofluor counter – flagged as autofluorescent in microsphere protease counterscreen. compound autofluorescence counterscreen, microsphere flow cytometry; hits give high values. fluorescence intensity (test concentration not listed). hit rate 3.1% among 360,000. AID 624483; in the data active = fluorescence intensity above about 16000; inconclusive = no clear call, values can overlap the other calls
Anthrax LF prot – inhibitors of Bacillus anthracis lethal factor protease. inhibition, % at 10 µM. P15917. AID 588501. hit rate 0.12% among 360,000. multiplex microsphere protease cleavage assay, LF
FBA Mtb inh – inhibitors of M. tuberculosis fructose-bisphosphate aldolase. P9WQA3. purified M. tuberculosis FBA, fluorescence read-out. inhibition, % at 1 µM. hit rate 2.3% among 360,000. AID 588726; in the data active = inhibition above about 27%
Target sequence (P9WQA3 whole entry, looked up): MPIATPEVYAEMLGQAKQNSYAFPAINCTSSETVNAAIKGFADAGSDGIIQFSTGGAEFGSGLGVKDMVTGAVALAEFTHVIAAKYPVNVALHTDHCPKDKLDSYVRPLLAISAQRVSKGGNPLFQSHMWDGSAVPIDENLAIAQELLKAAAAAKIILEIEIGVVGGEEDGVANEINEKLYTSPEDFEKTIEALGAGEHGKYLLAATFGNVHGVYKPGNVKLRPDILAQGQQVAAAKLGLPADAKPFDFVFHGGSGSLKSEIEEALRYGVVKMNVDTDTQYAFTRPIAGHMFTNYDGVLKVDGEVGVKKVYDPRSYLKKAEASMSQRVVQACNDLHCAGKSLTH
BoNT A protease – blocks Botulinum neurotoxin A light chain protease; AID 588499; inhibition, % at 10 µM; multiplex microsphere protease substrate cleavage, flow cytometry; hit rate 0.17% among 360,000
GDH-TPI inh – counter-screen for M. tuberculosis FBA inhibitors: GDH-TPI coupled enzymes. GDH-TPI coupled enzyme counterscreen, NADH absorbance. inhibition, % at 4.8 µM. hit rate 1.2% among 360,000. AID 588335; in the data active = inhibition above about 30%
BoNT-F LC inh – inhibitors of Botulinum neurotoxin F light chain protease; Multiplex microsphere protease cleavage assay, flow cytometry; inhibition, % at 10 µM; hit rate 0.22% among 360,000; in the data active = inhibition above about 35%, passing the limit was not always enough; inconclusive = no clear call, values can overlap the other calls
Numbers stand for hits; . = inactive; ? = inconclusive; / = no result shown; + = active, no number. In the library only some 6.7% were active in any assay of this set; here they are far more common. Rule as the data show it, unless noted: active = inhibition above about 30%; inconclusive = no clear call, values can overlap the other calls; inactive = below that.

SMILES	Autofluor counter	Anthrax LF prot	FBA Mtb inh	BoNT A protease	GDH-TPI inh	BoNT-F LC inh
COc1ccc(-c2nc(C3CCCCC3)no2)cc1OC	22056	.	.	.	.	.
O=C(NCCc1ccccc1)C(c1ccccc1)N(C(=O)c1csnn1)C1CC1 (stereo unspecified)	.	.	.	.	.	.
N#C/C(=C/Nc1ccccc1C(=O)O)C(N)=O	.	.	.	.	68	.
COCCNC(=S)N1CCC(Cc2ccccc2)CC1	.	.	.	.	.	.
CCOc1cc(NC(=S)NCC2CCCO2)c(OCC)cc1NC(=O)c1ccccc1 (stereo unspecified)	24364	.	.	.	.	.
O=C(N/N=C/c1cccnc1)c1cc2c(ccc3ccccc32)o1	.	.	.	.	32	.
O=C(Cc1noc2ccccc12)Nc1ccc2ccccc2c1	21952	.	.	.	.	.
CCCCCCCCNC(=O)CCNC(=O)c1ccc(C(C)(C)C)cc1	16679	.	.	.	.	.
CN(c1ccc(OCC(=O)N2CCC(C(N)=O)CC2)cc1)S(=O)(=O)c1cccs1	21812	.	.	?	.	.
COc1ccc(C(=O)NNC(=O)CNC(=O)C2CCCCC2)cc1	.	.	.	.	.	.
O=C(NCCCCNC(=O)C1CCCC1)C1CCCC1	22858	.	.	.	.	.
COc1ccc(/C=N/NC(=S)Nc2cc(S(=O)(=O)N3CCOCC3)ccc2N2CCOCC2)cc1O	.	.	.	.	42	.
CN(CCc1cn[nH]c1)Cc1nc(Cc2ccccc2)no1	.	.	.	.	.	.
CCCOc1ccc(/C=C/C(=O)NC2CCCCC2)cc1	.	.	.	.	.	.
Cc1cccc(C(=O)O/N=C2\CCCc3ccccc32)c1	.	.	.	.	.	.
COc1ccc(OCCCC(=O)OCC(=O)Nc2ncc(Cl)cc2Cl)cc1	.	.	.	.	.	.
CCOC(=O)C(C)n1cnc2c(nnn2Cc2ccc(C)cc2)c1=O (stereo unspecified)	20875	.	.	?	.	.
CCCCSCCCNC(=O)C1CCC(CNS(=O)(=O)c2ccccc2)CC1 (stereo unspecified)	.	.	.	.	.	.
CCOC(=O)CSc1nnc(-c2cccs2)n1-c1ccccc1	.	.	.	.	.	.
COC(=O)C1(CCSC)NC(c2ccc(O)cc2)C2C(=O)N(c3ccc(F)cc3)C(=O)C21 (stereo unspecified)	.	.	114	.	.	?
CCCCCCCn1c(=N)n(CC(O)c2ccco2)c2ccccc21 (stereo unspecified)	.	?	.	?	.	?
CCOC(=O)N1CCN(C(=O)C[C@@H]2C[C@@]3(C(=O)OCC)CCCC=C3N(Cc3ccc(Cl)cc3Cl)C2=O)CC1	.	.	/	.	/	.
Cc1ccc(O)c(NC(=O)CCC2CCCCC2)c1	.	.	.	.	.	.
Nc1nc(Br)c2c(F)cccc2c1-c1ccc(F)cc1	22286	.	.	.	.	.
O=C(NC1CCCC1)C(c1ccccn1)N(C(=O)c1csnn1)C1CC1 (stereo unspecified)	16748	.	.	.	.	.
SMILES	Autofluor counter	Anthrax LF prot	FBA Mtb inh	BoNT A protease	GDH-TPI inh	BoNT-F LC inh
O=C(Nc1ccsc1C(=O)N1CCCCCC1)c1ccccc1	16715	.	.	.	.	.
CC(C)n1cnc2c(Nc3ccc(F)c(Cl)c3)nc(NCCO)nc21	.	.	.	.	.	.
O=C(O)CSc1nnc(-c2ccncc2)n1-c1ccc(Cl)cc1	.	.	.	.	.	.
CCc1cc(=O)oc2c(C)c(OCC(=O)NCCCn3ccnc3)ccc12	.	.	.	.	.	.
O=S(=O)(c1ccccc1)N1CCN(C(=S)NCc2ccccc2)CC1	.	.	.	.	.	.
Cc1ccc(C)c(OCC(=O)Nc2ccc3c(c2)OCO3)c1	.	.	.	.	.	.
CC1(C)CC(=O)C(C(C2=C(O)CC(C)(C)CC2=O)c2cccnc2)C(=O)C1 (stereo unspecified)	.	.	.	.	.	.
Cc1ccc(CCNC(=O)c2ccc(CS(=O)(=O)Cc3ccccc3F)o2)cc1	23305	.	.	.	.	.
Oc1ccc(/C=N/Nc2cc(N3CCOCC3)nc(N3CCOCC3)n2)cc1	.	.	.	.	57.5	.
CC(c1cccs1)N(Cc1ccco1)C(=O)Nc1ccc(Cl)c(Cl)c1 (stereo unspecified)	17014	.	.	.	.	.
CCn1c(SCc2cccc(C(F)(F)F)c2)nnc1-c1ccco1	22937	.	.	.	.	.
CC(=O)NC(Cc1ccc(F)cc1)C(=O)N1CCN(C(=O)NCc2ccccc2)CC1 (stereo unspecified)	20125	.	.	.	.	.
O=C(O)c1ccc2c(c1)C(c1ccccc1)OC2=O (stereo unspecified)	16408	.	.	.	.	.
COc1ccc(Cn2c(O)c(/C=N/NC(=O)c3ccccc3O)c(=O)[nH]c2=O)cc1	.	.	.	.	.	.
CCCNc1ccc(S(=O)(=O)N(C(C)C)C(C)C)cn1	.	.	.	.	.	.
Cc1cc(C(F)(F)F)n(-c2nc(C(=O)Nc3cccnc3)cs2)n1	.	.	.	.	.	.
Cc1ccc(N=Cc2c(O)n(C)c(=O)n(C)c2=O)cc1	.	.	.	.	35.4	?
COc1ccc(C)cc1N(CC(=O)N/N=C/c1ccccc1C(=O)O)S(=O)(=O)c1ccccc1	.	.	.	.	.	.
Cc1ccc(C)c(S(=O)(=O)NCc2ccc(C(=O)N3CCN(C)CC3)cc2)c1	16472	.	.	?	.	.
CCC(=O)c1c(NC(CC)CO)cc(C)oc1=O (stereo unspecified)	.	.	.	.	.	.
COc1cccc(/C=N/NC(=O)c2ccc(-c3ccccc3)cc2)c1O	.	.	.	.	.	.
CCOC(=O)c1c(C)[nH]c(C(=O)OCC(=O)Nc2cc(Cl)ccc2OC)c1C	16877	.	.	.	.	.
CCc1ccccc1Nc1nc(N)nc(COC(=O)c2cccn2C)n1	21076	.	.	.	.	.
COc1ccc2ccccc2c1C1CC(=O)N2CN(C)CSC2=C1C#N (stereo unspecified)	20088	.	.	?	.	.
COc1ccc(-n2nc3cc(C)c(NC(C)=O)cc3n2)cc1	.	.	113.9	.	.	.
SMILES	Autofluor counter	Anthrax LF prot	FBA Mtb inh	BoNT A protease	GDH-TPI inh	BoNT-F LC inh
Cc1c(C(=O)/C=C/N(C)C)nnn1-c1ccc(Cl)cc1Cl	.	.	.	.	33	?
CN(C)c1ccc(P(=O)(OCc2ccccc2)C(O)c2ccccc2F)cc1 (stereo unspecified)	.	.	.	.	.	.
NS(=O)(=O)c1ccc(N2N=C(c3ccccc3)CC2c2ccccc2Br)cc1 (stereo unspecified)	.	.	+	.	.	.
Cc1cc2c(cc1C)NC(CC(=O)NCc1ccccc1)C(=O)N2 (stereo unspecified)	23973	.	.	.	.	.
Cc1cccc(N(C(=O)CNC(=O)c2ccco2)C(C(=O)NC2CCCC2)c2cccnc2)c1 (stereo unspecified)	.	.	.	.	.	?
O=C1c2cccc3cccc(c23)C(=O)N1CCCN1CCN(c2ccc(F)cc2)CC1	.	.	.	.	.	.
COc1cc2sc3cc(NCCCN4CCOCC4)ccc3c(=O)c2cc1OC	.	.	34.3	.	.	.
CCOc1ccc(NS(=O)(=O)c2ccc3c(c2)oc(=O)n3C)cc1	.	.	.	.	.	.
